Potency data for 28 compounds are collected here from PubChem BioAssay (NCATS).

Records with an inconclusive call do not appear. Calls of active or inactive are those of the source. Calls come from the whole dose curve; as a rule, active = well fitted inhibition curve with a large enough effect; inconclusive = small, poorly fitted or top-dose-only effect; inactive = flat fitted curve, though single readings scatter.

Common to all, as to assay: qHTS profiling for inhibitors of Plasmodium falciparum proliferation (AID 504749); note: nearly all actives have a fitted effect of over 60% in size
What all share (details): P. falciparum in erythrocytes, SYBR Green DNA, 72 h; series mostly up to 28.7 µM
Background: qHTS replaces the single test concentration by a dilution series.

The subject of one assay is CP335. In a few lines:
(§1)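 Three-day growth assay of blood-stage parasites in erythrocytes (0.3% parasitemia, 2.5% hematocrit) at 37 C, 5% CO2, quantified by SYBR Green DNA staining after overnight detergent lysis.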

Another assay relates to DFO2036. A digest of the protocol:
as §1

The next assay relates to DIV14. In a few lines:
as §1

The test system of a further assay is DIV30. In a few lines:
as §1

The next assay relates to Dd2. A digest of the protocol: as §1
The next assay concerns ECU. A digest of the protocol: as §1
The test system of another assay is FAB9. In a few lines: as §1
The next assay deals with GB4. In a few lines:
as §1

The test system of another assay is HB3. A digest of the protocol: as §1
For another assay, the system named is DIV17. A digest of the protocol: as §1
Potency is the fitted concentration of half-maximal effect.

With `CC1(COc2ccc(CC3SC(=O)NC3=O)cc2)CCCCC1` (stereo not drawn), the Potency result in the assay with CP335, in the assay on DFO2036, in the assay with DIV14, with DIV30, in the assay on Dd2 and in the assay with ECU was “inactive” throughout. Besides, the Potency result in the assay on FAB9, in the assay on GB4 and in the assay on HB3 was “inactive” each time.

As for `CCCN(CCc1cccs1)[C@H]1CCc2c(O)cccc2C1`, the Potency is 8.49 µM (active) with CP335; 10 µM (active) with DFO2036; 4.26 µM (active) in the assay with DIV14; 3.01 µM (active) in the assay with DIV17; 5.36 µM (active) in the assay on DIV30; 2.51 µM (active) in the assay on Dd2. For the same compound, the Potency in the assay with ECU is 2.82 µM (active); with GB4, 1.69 µM (active); in the assay on HB3, 10 µM (active).

Take `CC(=O)NCCCCCC(=O)O`: the Potency result in the assay on CP335, in the assay on DFO2036, in the assay with DIV14, with DIV30, in the assay on Dd2 and with ECU was “inactive” throughout. Also, the Potency entry in the assay with FAB9, with GB4 and with HB3 was “inactive” throughout.

For `FC(F)(F)C(F)(F)C(F)(F)C(F)(F)C(F)(F)C(F)(F)C(F)(F)C(F)(F)Br`, the Potency entry with CP335, with DFO2036, in the assay with DIV14, in the assay on DIV17, in the assay with DIV30 and in the assay on Dd2 was “inactive” each time. Moreover, the Potency result in the assay with ECU, in the assay with FAB9, in the assay with GB4 and in the assay with HB3 was “inactive” throughout.

Consider `COc1cc(N)c(Cl)cc1C(=O)NC1CCN(Cc2ccccc2)CC1`, for which the Potency entry with CP335, in the assay on DFO2036, in the assay on DIV14, in the assay on DIV17, in the assay on Dd2 and in the assay with ECU was “inactive” throughout. Moreover, the Potency result with FAB9 and with HB3 was “inactive” in each case.

Turning to `CN(C)CCC[C@@]1(c2ccc(F)cc2)OCc2cc(C#N)ccc21`, the Potency result with CP335, in the assay on DFO2036, with DIV14, in the assay with DIV17, in the assay with DIV30 and in the assay with ECU was “inactive” throughout. Also, the Potency result in the assay with FAB9, in the assay on GB4 and in the assay on HB3 was “inactive” each time.

Regarding `CCNC(=O)NCc1cccc(Cl)c1`, the Potency result with CP335, in the assay with DFO2036, with DIV14, in the assay with DIV30, with Dd2 and with ECU was “inactive” in each case. For the same compound, the Potency entry with FAB9, with GB4 and with HB3 was “inactive” in each case.

On to `CCCCCN=C(N)N/N=C/c1c[nH]c2ccc(OC)cc12`, for which the Potency in the assay on CP335 was 6.01 µM (active); in the assay with DFO2036, 5.01 µM (active); with DIV14 it was 2.69 µM (active); in the assay on DIV17, 1.51 µM (active); in the assay with DIV30, 12 µM (active); in the assay on Dd2, 3.16 µM (active). In addition, the results for the Potency in the assay on ECU, in the assay with GB4 and in the assay with HB3 were 8.91 µM (active), 5.36 µM (active) and 3.16 µM (active), respectively.

Turning to `Oc1ccccc1C=NCc1ccccc1`, the Potency result in the assay with CP335, in the assay on DFO2036, in the assay with DIV14, in the assay on DIV17, in the assay with DIV30 and in the assay with Dd2 was “inactive” throughout. The Potency result in the assay with ECU, in the assay with FAB9, with GB4 and in the assay on HB3 was “inactive” in each case.

For `OCc1ccccn1`, the Potency entry with CP335, in the assay on DFO2036, in the assay with DIV14, in the assay with DIV17, in the assay on DIV30 and in the assay with Dd2 was “inactive” throughout. In addition, the Potency entry in the assay on ECU, in the assay with FAB9, in the assay on GB4 and in the assay on HB3 was “inactive” throughout.

As for `NC(=O)n1c(O)c(C(=O)c2cccs2)c2cc(Cl)ccc21`, the Potency entry in the assay on CP335, with DFO2036, in the assay with DIV14, in the assay with DIV17, with DIV30 and with Dd2 was “inactive” throughout. Further, the Potency result in the assay on ECU, in the assay with FAB9, in the assay with GB4 and with HB3 was “inactive” throughout.

In the case of `NC(=O)c1ccccc1O`, the Potency entry in the assay on CP335, in the assay on DFO2036, in the assay with DIV14, in the assay with DIV17, in the assay with DIV30 and in the assay with Dd2 was “inactive” in each case. For the same compound, the Potency result in the assay with ECU, with FAB9, in the assay on GB4 and with HB3 was “inactive” each time.

As for `CCc1ccc(C(=O)C(C)CN2CCCCC2)cc1` (stereo not drawn), the Potency result in the assay with CP335, in the assay on DFO2036, with DIV14, with DIV30, with Dd2 and with ECU was “inactive” each time. In addition, the Potency result with FAB9, in the assay on GB4 and in the assay on HB3 was “inactive” each time.

Turning to `O=C(NCCc1c[nH]c2ccccc12)c1cccnc1`, the Potency entry with CP335, in the assay on DFO2036, in the assay with DIV14, in the assay with DIV17, with DIV30 and in the assay on Dd2 was “inactive” in each case. The Potency result with ECU, in the assay on FAB9, with GB4 and in the assay on HB3 was “inactive” throughout.

In the case of `COc1ccc(/C=N/NC(=O)c2ccncc2)cc1OC`, the Potency result with CP335, with DFO2036, in the assay with DIV14, in the assay on DIV17, in the assay with DIV30 and in the assay with Dd2 was “inactive” throughout. In addition, the Potency result in the assay with ECU, with FAB9, in the assay on GB4 and in the assay on HB3 was “inactive” in each case.

As for `OC[C@H]1O[C@@H]2O[C@H]3[C@H](O)[C@@H](O)[C@@H](O[C@H]4[C@H](O)[C@@H](O)[C@@H](O[C@H]5[C@H](O)[C@@H](O)[C@@H](O[C@H]6[C@H](O)[C@@H](O)[C@@H](O[C@H]7[C@H](O)[C@@H](O)[C@@H](O[C@H]8[C@H](O)[C@@H](O)[C@@H](O[C@H]1[C@H](O)[C@H]2O)O[C@@H]8CO)O[C@@H]7CO)O[C@@H]6CO)O[C@@H]5CO)O[C@@H]4CO)O[C@@H]3CO`, the Potency entry in the assay on CP335, with DFO2036, in the assay on DIV14, in the assay with DIV30, in the assay with Dd2 and with ECU was “inactive” each time. Further, the Potency result in the assay with FAB9, in the assay with GB4 and in the assay with HB3 was “inactive” each time.

For the compound `Cc1ccc(S(=O)(=O)NC(=O)NC2CCCC2)cc1`, the Potency result in the assay with CP335, in the assay with DFO2036, in the assay with DIV14, with DIV17, in the assay on DIV30 and in the assay on Dd2 was “inactive” each time. For the same compound, the Potency entry in the assay on ECU, in the assay on FAB9, with GB4 and in the assay on HB3 was “inactive” throughout.

For `O=C(Oc1cccc2cccnc12)c1ccccc1`, the Potency entry in the assay with CP335, in the assay with DFO2036, in the assay on DIV14, in the assay with DIV17, with DIV30 and with Dd2 was “inactive” each time. Moreover, the Potency result in the assay with ECU, in the assay with FAB9 and with HB3 was “inactive” throughout.

Consider `COc1cc(NS(=O)(=O)c2ccc(N)cc2)ncn1`, for which the Potency result in the assay with CP335, in the assay with DFO2036, with DIV14, with DIV30, in the assay with Dd2 and in the assay with ECU was “inactive” each time. Besides, the Potency entry in the assay with FAB9, with GB4 and in the assay with HB3 was “inactive” throughout.

For `NC(N)=NN=C(/C=C/c1ccc([N+](=O)[O-])o1)/C=C/c1ccc([N+](=O)[O-])o1`, the Potency in the assay on CP335 is 4.78 µM (active); in the assay with DFO2036 it was 11.2 µM (active); in the assay on DIV14 it was 7.57 µM (active); in the assay with DIV17, 7.57 µM (active); in the assay with Dd2, 2.82 µM (active); in the assay with ECU, 12.6 µM (active). Besides, in the assay with HB3, the Potency was 2.24 µM (active).

For `Cc1cc(C)cc(OCC2CNC(=O)O2)c1` (stereo not drawn), the Potency entry in the assay on CP335, in the assay on DFO2036, in the assay with DIV14, in the assay with DIV17, in the assay with DIV30 and in the assay on Dd2 was “inactive” each time. The Potency result with ECU, in the assay with FAB9, in the assay with GB4 and in the assay on HB3 was “inactive” in each case.

On to `CC(=O)Nc1ccc(S(=O)(=O)Nc2ccc([N+](=O)[O-])cc2)cc1`, for which the Potency result with CP335, with DFO2036, in the assay on DIV14, in the assay on DIV17, in the assay on Dd2 and with ECU was “inactive” throughout. The Potency result in the assay with FAB9, in the assay on GB4 and with HB3 was “inactive” in each case.

For `CC(=O)Nc1ccc(CC(=O)O)cc1`, the Potency result in the assay on CP335, in the assay with DFO2036, in the assay with DIV14, with DIV17, in the assay with DIV30 and with Dd2 was “inactive” throughout. Also, the Potency result with ECU, in the assay on FAB9, with GB4 and in the assay on HB3 was “inactive” each time.

Regarding `CC(=O)N[C@@H](CCC(=O)O)C(=O)O`, the Potency entry in the assay with CP335, with DFO2036, in the assay with DIV14, with DIV17, in the assay on DIV30 and in the assay on Dd2 was “inactive” each time. For the same compound, the Potency entry in the assay with ECU, in the assay with FAB9 and in the assay on HB3 was “inactive” each time.

As to `CCN(CC)CCNC(=O)COc1ccc(OC)cc1`, the Potency entry in the assay on CP335, in the assay with DFO2036, in the assay with DIV14, with DIV17, in the assay on DIV30 and in the assay on Dd2 was “inactive” each time. The Potency result with ECU, in the assay with FAB9 and in the assay with HB3 was “inactive” throughout.

`CC(C)Nc1cccnc1N1CCN(C(=O)c2cc3cc(NS(C)(=O)=O)ccc3[nH]2)CC1`: the Potency entry with CP335, in the assay on DFO2036, in the assay with ECU, with FAB9, in the assay with GB4 and with HB3 was “inactive” in each case. Besides, the Potency with DIV14 was 0.379 µM (active); in the assay with DIV17 it was 1.07 µM (active).

Consider `CCN(CC)CCNc1ccc(CO)c2sc3ccccc3c(=O)c12`, for which the Potency with CP335 is 1.51 µM (active); with DFO2036, 0.447 µM (active); in the assay on DIV14, 4.26 µM (active); in the assay with DIV17, 2.39 µM (active); with DIV30, 9.53 µM (active); in the assay on Dd2, 2.24 µM (active). In addition, the Potency in the assay with ECU is 0.708 µM (active); in the assay with GB4, 1.2 µM (active); with HB3, 8.91 µM (active).

For the compound `CC(C)[N+](C)(C)CC(O)COc1cccc2ccccc12` (stereo not drawn), the values for the Potency in the assay on CP335 and with FAB9 were 9.53 µM (active) and 7.94 µM (active), respectively. For the same compound, the Potency result in the assay with DIV14 and in the assay with DIV30 was “inactive” in each case.
